Assay results published in PubChem BioAssay AID1159580 (chemical genetic matrix, 2015).
The campaign covered roughly 5,500 compounds. About 2,000 (36%) were called active. Not shown: some 18% with an inconclusive outcome. Rule as the data show it: active = normalized growth mostly below about 0.91 (no sharp cut-off); inconclusive = no clear call, values can overlap the other calls; inactive = mostly above about 0.92. The list shows a part of the results.

Experiment: chemical genetic growth profiling, strain panel (AID 1159580);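 also: tested at 20 µM; growth read once vehicle control cultures reached saturation at 30 °C; 1 = growth at the plate median or of vehicle wells; lower values mean less growth of the strain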
Conditions: S. cerevisiae deletion strains, growth OD
[1] = locus YAR019C, strain CDC15, hits give low values
[2] = locus YBL105C, strain PKC1, hits give low values
[3] = locus YBR135W, strain CKS1, hits give low values
[4] = locus YBR136W, strain MEC1, hits give low values
[5] = locus YBR160W, strain CDC28, hits give low values
[6] = locus YDL017W, strain CDC7, hits give low values
[7] = locus YDL028C, strain MPS1, hits give low values
[8] = locus YDL101C, strain DUN1, hits give low values
[9] = locus YDL108W, strain KIN28, hits give low values
[10] = locus YDL132W, strain cdc53, hits give low values
[11] = locus YDL214C, strain PRR2, hits give low values
[12] = locus YDR052C, strain DBF4, hits give low values
[13] = locus YDR054C, strain cdc34, hits give low values
[14] = locus YDR226W, strain ADK1, hits give low values
[15] = locus YDR477W, strain SNF1, hits give low values
[16] = locus YER123W, strain YCK3, hits give low values
[17] = locus YER133W, strain GLC7, hits give low values
[18] = locus YFL009W, strain cdc4, hits give low values
[19] = locus YFL029C, strain CAK1, hits give low values
[20] = locus YFR003C, strain YPI1, hits give low values
[21] = locus YFR019W, strain FAB1, hits give low values
[22] = locus YFR028C, strain CDC14, hits give low values
[23] = locus YGR040W, strain KSS1, hits give low values
[24] = locus YGR052W, strain FMP48, hits give low values
[25] = locus YGR092W, strain DBF2, hits give low values
[26] = locus YHR030C, strain SLT2, hits give low values
[27] = locus YHR079C, strain IRE1, hits give low values
[28] = locus YHR082C, strain KSP1, hits give low values
[29] = locus YHR205W, strain SCH9, hits give low values
[30] = locus YIL147C, strain SLN1, hits give low values
[31] = locus YJL095W, strain BCK1, hits give low values
[32] = locus YJL128C, strain PBS2, hits give low values
[33] = locus YJL157C, strain FAR1, hits give low values
[34] = locus YJR016C, strain ILV3, hits give low values
[35] = locus YJR066W, strain TOR1 (second series), hits give low values
[36] = locus YJR066W, strain TOR1, hits give low values
[37] = locus YKL048C, strain ELM1, hits give low values
[38] = locus YKL067W, strain YNK1, hits give low values
[39] = locus YKL101W, strain HSL1, hits give low values
[40] = locus YKL193C, strain SDS22, hits give low values
[41] = locus YKL203C, strain TOR2, hits give low values
[42] = locus YLR113W, strain HOG1, hits give low values
[43] = locus YLR133W, strain CKI1, hits give low values
[44] = locus YLR403W, strain SFP1, hits give low values
[45] = locus YML070W, strain DAK1, hits give low values
[46] = locus YMR001C, strain CDC5, hits give low values
[47] = locus YMR205C, strain PFK2 (second series), hits give low values
[48] = locus YMR277W, strain FCP1, hits give low values
[49] = locus YNL006W, strain LST8, hits give low values
[50] = locus YNL020C, strain ARK1, hits give low values
[51] = locus YNL161W, strain CBK1, hits give low values
[52] = locus YNL183C, strain NPR1, hits give low values
[53] = locus YNL207W, strain RIO2, hits give low values
[54] = locus YNL222W, strain SSU72, hits give low values
[55] = locus YNL307C, strain MCK1 (second series), hits give low values
[56] = locus YOL078W, strain AVO1, hits give low values
[57] = locus YOL136C, strain PFK27, hits give low values
[58] = locus YOR061W, strain CKA2, hits give low values
[59] = locus YOR119C, strain RIO1, hits give low values
[60] = locus YOR231W, strain MKK1, hits give low values
[61] = locus YOR329C, strain SCD5, hits give low values
[62] = locus YPL031C, strain PHO85, hits give low values
[63] = locus YPL153C, strain RAD53, hits give low values
[64] = locus YPL204W, strain HRR25, hits give low values
[65] = locus YPL209C, strain IPL1, hits give low values
[66] = locus YPL256C, strain CLN2, hits give low values
[67] = locus YPR025C, strain CCL1, hits give low values
[68] = locus YPR106W, strain ISR1, hits give low values
[69] = locus YPR111W, strain DBF20, hits give low values
[70] = strain NNK1, hits give low values
[71] = strain TSCII, hits give low values

Measured: normalized growth

Cc1c(-c2ccnn2C(=O)c2ccco2)cnn1-c1ccccc1
active: [26] 0.739 | [42] 0.799 | [66] 0.825
inactive: [1] 0.954 | [2] 0.957 | [3] 0.958 | [4] 0.954 | [5] 0.957 | [6] 0.964 | [7] 0.93 | [8] 0.978 | [9] 0.954 | [10] 0.953 | [11] 0.904 | [12] 0.982 | [13] 0.952 | [14] 0.953 | [15] 0.861 | [16] 0.925 | [17] 0.915 | [18] 0.936 | [19] 0.954 | [20] 0.959 | [21] 0.945 | [22] 0.94 | [23] 0.872 | [24] 0.966 | [25] 0.917 | [27] 0.909 | [28] 0.953 | [29] 0.909 | [30] 0.958 | [31] 0.842 | [32] 0.908 | [33] 0.916 | [34] 0.962 | [35] 0.828 | [36] 0.89 | [37] 0.972 | [38] 0.908 | [39] 0.894 | [40] 0.959 | [41] 0.965 | [43] 0.917 | [44] 0.873 | [45] 0.895 | [46] 0.953 | [47] 0.939 | [48] 0.938 | [49] 0.953 | [50] 0.931 | [51] 0.974 | [52] 0.953 | [53] 0.958 | [54] 0.943 | [55] 0.894 | [56] 0.958 | [57] 0.898 | [58] 0.909 | [59] 0.919 | [60] 0.885 | [61] 0.974 | [62] 0.858 | [63] 0.873 | [64] 0.851 | [65] 0.969 | [67] 0.957 | [68] 0.957 | [69] 0.917 | [70] 0.964 | [71] 0.94

Cc1c(C(=O)N(Cc2ccccc2)Cc2cccs2)cnn1-c1ccc(Cl)cc1
inactive: [1] 0.992 | [2] 0.989 | [3] 0.984 | [4] 0.981 | [5] 0.981 | [6] 0.998 | [7] 0.985 | [8] 0.99 | [9] 0.985 | [10] 0.976 | [11] 0.947 | [12] 1 | [13] 0.987 | [14] 0.996 | [15] 0.946 | [16] 0.94 | [17] 0.957 | [18] 0.986 | [19] 0.988 | [20] 0.99 | [21] 0.963 | [22] 0.981 | [23] 0.938 | [24] 1.03 | [25] 0.967 | [26] 0.934 | [27] 0.953 | [28] 1.03 | [29] 0.919 | [30] 0.997 | [31] 0.945 | [32] 0.967 | [33] 0.935 | [34] 0.982 | [35] 0.883 | [36] 1.02 | [37] 0.97 | [38] 0.968 | [39] 0.94 | [40] 0.982 | [41] 0.997 | [42] 0.925 | [43] 0.936 | [44] 0.915 | [45] 0.926 | [46] 0.987 | [47] 0.944 | [48] 0.989 | [49] 1.01 | [50] 0.945 | [51] 0.995 | [52] 0.995 | [53] 0.989 | [54] 0.99 | [55] 0.95 | [56] 0.989 | [57] 0.926 | [58] 0.95 | [59] 1 | [60] 0.888 | [61] 0.99 | [62] 0.962 | [63] 0.926 | [64] 0.931 | [65] 0.988 | [66] 0.922 | [67] 0.99 | [68] 0.974 | [69] 0.972 | [70] 0.986 | [71] 0.973
